# Rv3671c inh: inhibitors of M. tuberculosis serine protease Rv3671c; hit rate 0.048% among 320,000; inhibition, % at 5.96 µM; P9WHR9; in the data active = inhibition above about 38%;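 note: extracellular domain of Rv3671c used as enzyme; 0% = enzyme with DMSO and 100% = no enzyme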
# BJeLR lethal: kills HRASV12-expressing BJeLR cells; BJeLR (HRASV12) viability, CellTiter-Glo ATP luminescence, 48 h; hit rate 0.17% among 300,000; inhibition, % (test concentration not listed); in the data active = inhibition above about 50%; inconclusive = no clear call, values can overlap the other calls
# RecA splice inh: blocks M. tuberculosis RecA intein splicing. P9WHJ3. cell-free RecA intein splicing, fluorescence. inhibition, % (no concentration beside the values). hit rate 0.75% among 290,000. AID 2221; in the data active = inhibition above about 30%; inconclusive = no clear call, values can overlap the other calls;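 note: 0% = vehicle wells and 100% = reference inhibitor control wells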
# PrP UTR inh: suppresses PrP 5' UTR mRNA reporter expression | inhibition, % (test concentration not listed) | AID 488862 | cell-based PrP 5' UTR mRNA reporter, plate reader | hit rate 0.35% among 340,000; in the data active = inhibition above about 52%; note: 0 = median of the neutral control wells
# Mtb UGM inh: Mtb UDP-galactopyranose mutase inhibition; P9WIQ1; purified UGM, fluorescence polarization probe displacement; inhibition, % at 10 µM; hit rate 0.06% among 320,000; AID 504406; in the data active = inhibition above about 10%, passing the limit was not always enough; inconclusive = no clear call, values can overlap the other calls
# Target sequence (P9WIQ1 whole entry, looked up): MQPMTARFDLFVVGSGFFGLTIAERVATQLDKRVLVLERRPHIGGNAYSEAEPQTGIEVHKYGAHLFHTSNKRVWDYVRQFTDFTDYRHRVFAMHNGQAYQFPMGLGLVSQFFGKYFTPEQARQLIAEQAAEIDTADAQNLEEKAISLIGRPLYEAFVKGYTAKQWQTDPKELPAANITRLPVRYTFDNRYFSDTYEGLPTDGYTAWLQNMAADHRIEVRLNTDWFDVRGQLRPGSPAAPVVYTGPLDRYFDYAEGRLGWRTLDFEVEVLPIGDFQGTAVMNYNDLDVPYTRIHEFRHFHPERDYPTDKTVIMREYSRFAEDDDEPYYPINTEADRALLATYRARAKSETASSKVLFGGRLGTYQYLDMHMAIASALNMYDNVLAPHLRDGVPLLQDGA
# FadD28 binding: blocks FadD28 binding to the bisubstrate probe; fluorescence polarization; inhibition, % at 12.5 µM; hit rate 0.22% among 360,000; in the data active = inhibition above about 8.5%, passing the limit was not always enough; inconclusive = no clear call, values can overlap the other calls
# GFP chromo cs: counter-screen: blocks GFP chromophore formation. EC50, µM. hit rate 83% among 2,100. cell-free GFP chromophore formation, fluorescence. shares compounds with RecA splice inh; call rule not given here
# * hit, by the source's call; ? = inconclusive; / = no result given. In the library only some 1.3% were active in any assay of this set; here they are far more common.
SMILES,Rv3671c inh,BJeLR lethal,RecA splice inh,PrP UTR inh,Mtb UGM inh,FadD28 binding,GFP chromo cs
Cc1[nH]n(-c2ccccc2)c(=O)c1C(C[N+](=O)[O-])c1ccc(Br)cc1 (configuration not stated),-21,1,77*,-1,3,1,17*
Cc1ccc(SC(=O)c2c(C)noc2-c2cc(C)on2)cc1,2,-8,61*,-28,1,1,26*
Oc1[nH]c(=S)sc1C=C1N=c2ccccc2=N1,-5,-2,57*,-30,3,1,>38
CCN(CC)CCNC(=O)c1ccc2c(c1NCCO)C(=O)c1ccccc1C2=O,-26,1,78*,/,1,1,6.9*
Cc1ccc(C(=O)Nn2c(O)c(C=C3N=c4ccccc4=N3)sc2=S)cc1,-5,4,-1,/,-1,2,/
Cc1ccc(C)c(NC(=O)CN2C(=O)NC(CCc3ccccc3)C2=O)c1 (configuration not stated),1,/,/,-30,-1,-3,/
COc1ccc(C2=Cc3ccc(OC(C)=O)cc3OC2)cc1,/,/,/,-142,/,-4,/
CN1C[C@@H]2[C@@H]3C(=O)N(C)C(=O)[C@@H]3[C@](Cc3ccccc3)(C1=O)N2C(=O)c1ccc(Cl)cc1,/,/,/,-31,/,0,/
COc1ccc(CNC(=O)C(c2ccc(C)o2)N(C(=O)c2snc(C(N)=O)c2N)c2ccccc2OC)cc1 (configuration not stated),-22,-5,36*,-16,-1,/,>38
O=C(Nc1ccon1)c1sc2cc(Cl)ccc2c1Cl,-12,-7,1,-49,-1,-3,/
COc1ccc(C(c2c(C)[nH][nH]c2=O)c2c(C)[nH][nH]c2=O)cc1Br,-7,-11,98*,-6,0,-1,0.59*
O=C(Cn1ncc(Cl)c(Cl)c1=O)c1ccc(Cl)cc1,-5,8,13,14,1,-3,/
CC1=NN(c2ccc(C)c(C)c2)C(=O)C1C(c1cccc(O)c1)C1C(=O)N(c2ccc(C)c(C)c2)N=C1C (configuration not stated),-176,6,95*,-11,9,-2,0.91*
O=C1CCCC2=C1C(c1ccsc1)CC(=O)N2c1ccccc1F (configuration not stated),-1,3,-9,-26,3,-5,/
CSc1nc(-c2ccc(Cl)cc2)nn1C(=O)c1ccco1,-4,2,38*,-49,1,0,>38
O=[N+]([O-])/C(C(Cl)=C(Cl)Cl)=C(/Sc1ccccc1)N1CCCCC1,-3,-2,34*,-7,0,-2,>38
CCCNC(=O)c1cc2c3ccccc3n(C)c2s1,-15,4,0,-15,3,0,/
CC(/C=N/NC(=O)Cc1cc(=O)[nH][nH]1)=C\c1ccccc1,-17,1,89*,-7,3,-2,6.7*
CC[C@@H]1CCC[C@@H](O)[C@@H](C)C(=O)O[C@H](C)[C@@H](C)C/C=C(C)/C(OC)=C\C(=O)N(C)C([C@@H](C)CC)C(=O)N(C)[C@@H](C(C)C)C(=O)N(C)[C@@H](COC)C(=O)N2CCC[C@H]2C(=O)N(C)[C@@H](C(C)C)C(=O)N2CCC[C@H]2C(=O)O1 (some centres not stated),/,/,/,/,/,1,/
COc1cc(CNC(=O)Nc2nnc([C@H]3C[C@H](O)[C@@H](CO)O3)s2)cc(OC)c1OC,/,/,/,/,/,-2,/
CSCCC1C(C#N)=C(N)Oc2n[nH]c(-c3cccs3)c21 (configuration not stated),-15,-10,85*,-26,3,-21,9.1*
Cc1ccc2c(=O)n3c(nc2c1)C(CC(C)C)NC(=O)c1cccnc1-3 (configuration not stated),/,/,/,/,/,-2,/
COc1cccc(CN2CCN(Cc3ccc(C#CC(C)(C)O)s3)CC2CCO)c1 (configuration not stated),1,-4,77*,-5,-4,-4,>38
FC(F)(F)c1nnc(-c2ccccc2)nc1Oc1ccc(Cl)cc1Cl,4,-7,61*,-17,2,-5,0.45*
CCCc1nnc(NC(=O)c2nc(S(=O)(=O)Cc3ccc(C)cc3)ncc2Cl)s1,2,5,85*,-25,0,-3,>38
SMILES,Rv3671c inh,BJeLR lethal,RecA splice inh,PrP UTR inh,Mtb UGM inh,FadD28 binding,GFP chromo cs
Cc1cn(C2CC(O)C(CO)O2)c(=O)n(Cc2ccccc2)c1=O (configuration not stated),/,/,/,-22,/,-6,/
CCCCCN1N=C(C)CC1=O,-61,2,79*,-26,-2,-2,13*
N#Cc1c(N2CCCC2)nc(N)c2c(N)nc(N3CCCC3)cc12,-222,11,58*,-57,-1,5,0.24*
Cc1[nH][nH]c(=O)c1C(c1ccc(O)c(Br)c1)c1c(C)[nH][nH]c1=O,-3,8,98*,-9,1,-1,0.46*
O=C(NCc1cccnc1)/C(=C\c1ccc(-c2cccc(Cl)c2)o1)S(=O)(=O)c1ccccc1,-18,-5,54*,-5,2,-5,35*
O=c1[nH]c(CCl)nc2cc(-c3ccc(F)cc3)sc12,-20,7,36*,-81,1,-4,31*
CCOc1ccc2c(c1)-c1c(ssc1=S)C(C)(C)N2,11,-3,51*,-12,0,1,12*
O=C(CCl)Nc1ccc(N=Nc2ccccc2)cc1,/,-10,79*,-31,/,-2,30*
O=C(CCl)Nc1ccc(-c2ccccc2)cc1,-7,1,75*,-42,-2,-1,24*
COc1ccc(C(=O)c2c(C(F)(F)F)oc3c2C(=O)c2ccccc2C3=O)cc1OC,-70,2,67*,-1,2,-2,11*
CCOC(=O)c1nn(-c2ccc(C)c(C)c2)c(=O)c2c(N)scc12,-19,8,/,-11,2,0,/
O=C1c2ccccc2OC2(C=Cc3ccccc3O2)N1Cc1ccccc1 (configuration not stated),-2,9,32*,-19,-2,-1,>38
COc1ccc(S(=O)(=O)N2CCCCC2)cc1NC(=O)CCNC(=O)c1ccc(Cl)cc1,0,/,/,-8,1,-1,/
COCc1[nH]nc2c1C1(C(=O)Nc3ccc(F)cc31)C(C#N)=C(N)O2 (configuration not stated),-4,-7,3,-8,1,-1,/
CC(C)(C)OC(=O)N/N=C\c1ccc(OC(=O)c2ccco2)cc1,9,8,43*,-57,0,-2,>38
O=C(NCc1ccccc1)c1cccc(COc2ccc3c(c2)CCC3)c1,-21,-10,0,3,1,-5,/

# Screens: PubChem, several laboratories
